Source: PubChem BioAssay AID1974 (The Scripps Research Institute Molecular Screening Center, 2009)
Among all 300,000 compounds or so, about 3,200 (1.1%) were called active. Shown is part of a subset that was picked to be rich in actives. Unmarked numbers belong to inactive results.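 How the source made its calls: active means inhibition above the campaign mean inhibition plus 3 SD (cut at about 35% in these data); inactive means the rest.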

Molecular target: Glutathione S-transferase omega-1 (Homo sapiens) (UniProt P78417)
Sequence (P78417 whole entry, looked up): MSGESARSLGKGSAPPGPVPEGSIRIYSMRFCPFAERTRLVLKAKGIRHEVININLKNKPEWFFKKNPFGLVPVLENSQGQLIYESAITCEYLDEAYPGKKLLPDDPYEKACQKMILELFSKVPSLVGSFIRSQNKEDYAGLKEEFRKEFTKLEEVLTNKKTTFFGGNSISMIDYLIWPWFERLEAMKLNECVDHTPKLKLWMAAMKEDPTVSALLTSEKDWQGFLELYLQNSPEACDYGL
Assay: inhibitors of recombinant GSTO1, primary screen, counter-screen for RBBP9 inhibitor project, biochemical, fluorescence polarization (AID 1974);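 further: 0% = GSTO1-1 with DMSO and 100% = wells lacking GSTO1-1 enzyme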
Conditions: recombinant GSTO1, activity-based probe fluorescence polarization; at 5.96 µM; active compounds read high

For COc1cccc(N2CC(NS(=O)(=O)c3cccs3)CC2=O)c1 (stereo not drawn), which inhibition is on record?
The inhibition was 7.08%.

With CCCCn1c(N)c(N(CC(C)C)C(=O)CN(C)S(=O)(=O)c2ccc(F)cc2)c(=O)[nH]c1=O as the compound, how does the inhibition read?
Its inhibition is 16.4%.

With CC(C)(C)n1nc(Cc2cccc3ccccc23)c(C#N)c1N as the compound, how does the inhibition read?
The inhibition was 26.1%.

With C=CCNC(=O)c1ccccc1SCc1c(C)noc1C as the compound, how does the inhibition read?
Its inhibition is 55.2% (active).

For CCC(C)Cn1c(O)cc2nn(-c3nc4ccccc4s3)c(=O)c-2c1C (stereo not drawn), which inhibition is on record?
The inhibition was 36% (active).

Which inhibition does the source give for Cc1nn(Cc2ccccc2)c2c1C(c1ccccc1)C(C#N)=C(N)O2 (stereo not drawn) here?
Its inhibition is 6.98%.

For Cc1[nH][nH]c(=O)c1C(c1ccc2c(c1)OCO2)c1c(C)[nH][nH]c1=O, which inhibition is on record?
Its inhibition is 17.4%.

With CN(C(=O)COC(=O)c1cc(-c2ccco2)nc2ccccc12)C1CCS(=O)(=O)C1 (stereo not drawn) as the compound, how does the inhibition read?
Its inhibition is 66.1% (active).

With COc1ccc2c(c1)C(=O)Nc1cc(Cl)ccc1N2 as the compound, how does the inhibition read?
Its inhibition is 9.43%.

For CCOC(=O)C1=C(c2ccc(OC)cc2)C(=O)c2ccccc2C1=O, which inhibition is on record?
Its inhibition is 40.5% (active).

For CCOC(=O)C(C)N(c1ccccc1Cl)S(C)(=O)=O (stereo not drawn), which inhibition is on record?
Its inhibition is 2.86%.

For COC(=O)c1cc(CNC(=O)CC(C)c2ccccc2)ccc1OC (stereo not drawn), which inhibition is on record?
Its inhibition is 3.39%.

For COc1ccc(NC(=O)CSc2nc3ccccc3c(=O)n2C)cc1, which inhibition is on record?
The inhibition was -2.78%.

CSc1nsc(NC(=O)Nc2ccccc2)n1 was tested. Which inhibition did it give?
The inhibition was -11%.

With COc1ccc(CC2c3cc(OC)c(OC)cc3CC[N+]2(C)CCC(=O)OCCCCCOC(=O)CC[N+]2(C)CCc3cc(OC)c(OC)cc3C2Cc2ccc(OC)c(OC)c2)cc1OC (stereo not drawn) as the compound, how does the inhibition read?
Its inhibition is 11.1%.

For Cn1c(-c2ccco2)nc2cc3ccccc3cc21, which inhibition is on record?
Its inhibition is 1.91%.

With Cc1ccccc1S(=O)(=O)N1[C@@H](c2cccc(Cl)c2)C(C(=O)O)=CC[C@H]1c1ccc(Cl)cc1 as the compound, how does the inhibition read?
The inhibition was -219%.

For COc1cc(/C=N/NC(=O)c2cc(-c3ccccc3C)nc3ccccc23)cc(OC)c1O, which inhibition is on record?
Its inhibition is 3%.

How did the inhibition turn out when CC1(OC(=O)C2CCCC2)C(=O)C=C2C=C(c3ccc(C#N)cc3)OC=C2C1=O (stereo not drawn) was run?
Its inhibition is 24.5%.

For O=c1[nH]c(=O)c2nc3ccccc3nc2[nH]1, which inhibition is on record?
The inhibition was 5.15%.

How did the inhibition turn out when CSc1nnc(C2CCCN(CC(=O)Nc3ccccc3N3CCOCC3)C2)n1C(C)C (stereo not drawn) was run?
Its inhibition is 4.43%.

With COc1ccc(-c2cnc(SCCNC(=O)c3ccc4c(c3)OCO4)[nH]2)cc1 as the compound, how does the inhibition read?
Its inhibition is -3.18%.

For CCCCN(C(=O)CCNC(=O)NC12CC3CC(CC(C3)C1)C2)c1c(N)n(CCCC)c(=O)[nH]c1=O, which inhibition is on record?
Its inhibition is -0.02%.

For CCN(C(=O)COC(=O)c1sccc1C)c1c(N)n(Cc2ccccc2)c(=O)[nH]c1=O, which inhibition is on record?
The inhibition was 13.2%.

For COc1ccccc1C1C(C#N)=C(N)Oc2c1c(-c1ccccc1)nn2-c1ccccc1 (stereo not drawn), which inhibition is on record?
The inhibition was 59.1% (active).

How did the inhibition turn out when CC(C)CCN1CCN=C1N(C)C was run?
The inhibition was -2.91%.

Which inhibition does the source give for O=C(c1cc2cc(Br)cc(Br)c2oc1=O)N1CCOCC1 here?
Its inhibition is 5.88%.

CC1(C)C/C(=N/Nc2ccc([N+](=O)[O-])cc2[N+](=O)[O-])C(C)(C)O1 was tested. Which inhibition did it give?
Its inhibition is -2.6%.
